Inconclusive results are not listed. More than one record can exist for a structure, and the calls need not agree. Calls of active or inactive are those of the source. Unless noted, the call rests on the fitted dose curve; in most records, active means well fitted curve in the direction sought with a large enough effect; inconclusive means small, poorly fitted or top-dose-only effect, or another doubt; inactive means no such curve, though single readings can be large; an effect the other way counts as inactive or inconclusive.
Tests used:
[1] = molecular target: Beta-2 adrenergic receptor (Homo sapiens) (UniProt P07550); assay: qHTS validation assay of beta-arrestin-biased ligands of beta2-adrenergic receptor (AID 485366)
How it was run: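 Screening used a titration range of up to 46 microM in a beta-arrestin recruitment Tango luciferase assay. Cells in 1% FBS medium were treated 18 hr at 37 degrees C, and luminescence was normalized to %Activity.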

[2] = molecular target: ATP-dependent 6-phosphofructokinase (Trypanosoma brucei brucei) (UniProt O15648); assay: qHTS Validation Assay to Find Inhibitors of T. brucei phosphofructokinase (AID 485368); details: outcome: dose series up to 57.5 µM
How it was run: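 PFK-generated ADP was measured after 45 min at room temperature using ADP-Glo. The reaction contained 0.5 mM F6P and 0.1 mM ATP.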

[3] = Quantitative high throughput screen for delayed death inhibitors of the malarial parasite plastid, 96 hour incubation (AID 488745); further: nearly all actives have a fitted effect of over 70% in size; further: potency means the concentration at half of the fitted maximal effect
How it was run: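 Decreased firefly luciferase luminescence indicates inhibited growth of reporter-integrated P. falciparum after two generations (96 h, 37 C, 5% CO2). Infected erythrocytes at 0.1% parasitemia, 2% hematocrit, in Albumax-supplemented RPMI 1640.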

[4] = molecular target: Thioredoxin reductase 1, cytoplasmic (Rattus norvegicus) (UniProt O89049); assay: qHTS Assay for Substrates of Mammalian Selenoprotein Thioredoxin Reductase 1 (TrxR1) (AID 488772);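 further: series mostly up to about 57 µM; a drop in NADPH fluorescence below the no-compound background marks a TrxR1 substrate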
How it was run: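 In this dual-purpose format, potential substrates are identified from the first fluorescence read after selenite addition, not from the 8-minute delta. Rat enzyme is preincubated with NADPH and then with compound at ~22 deg C.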

[5] = molecular target: Flap endonuclease 1 (Homo sapiens) (UniProt P39748); assay: qHTS Validation Assay for the Inhibitors of Human Flap endonuclease 1 (FEN1) (AID 488816)
How it was run: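 qHTS format: compounds and 10 nM FEN1 incubated 15 min at room temperature before adding 50 nM substrate. Cleavage followed by reads at 0 and 15 min; normalized data fitted to a four-parameter Hill curve.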

[6] = molecular target: M-phase phosphoprotein 8 (Homo sapiens) (UniProt Q99549); assay: qHTS Validation Assay for Inhibitors for MPP8 Chromodomain Interactions with Methylated Histone Tails (AID 488949); further: nearly all actives have a fitted effect of over 55% in size; further: potency means the concentration at half of the fitted maximal effect
How it was run: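 AlphaScreen proximity signal from streptavidin donor and Ni-chelate acceptor beads (10 ug/mL each) reported binding of MPP8 to trimethyl-K9 H3(1-18) peptide, both at 50 nM. The complex formed 30 min before a 30 min compound exposure at room temperature, in PBS pH 7.4.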

[7] = molecular target: Methanococcus maripaludis chaperonin (MmCpn) (UniProt Q6LX38); assay: High-Throughput Screening for Modulators of Cytosolic Chaperonin Activity: MmCpn Primary Screen (AID 488978);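 further: 50 nM MmCpn enzyme hydrolysing 30 µM ATP at 37 °C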
How it was run: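 ATPase activity of 50 nM MmCpn was assayed with 30 uM ATP, 10 minutes at 37C, after a 5 min compound preincubation at room temperature. ADP production was read as HTRF emission at 590 and 665 nm.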

[8] = molecular target: Thyrotropin receptor (Homo sapiens) (UniProt P16473); assay: qHTS Assay for Antagonists of the Thyroid Stimulating Hormone Receptor (AID 488980); further: series mostly up to about 58 µM
How it was run: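 Inhibition of cAMP raised by EC80 TSH (4 nM final) was read by HTRF, with lysate cAMP competing against cAMP-d2 for cryptate antibody after 30 min at room temperature. The cells were transfected HEK293 held in phosphodiesterase inhibitor RO 20-1724 at 70 uM.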

[9] = molecular target: D(1A) dopamine receptor (Homo sapiens) (UniProt P21728); assay: HTS Assay for Allosteric Agonists of the Human D1 Dopamine Receptor: Primary Screen for Agonists (AID 488981); further: potency means the concentration at half of the fitted maximal effect
How it was run: (§1)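 Calcium flux in an inducible, force-coupled HEK293 Trex D1 line (overnight at 30 C): agonist mode is the 180 s kinetic read after compound; potentiator mode is the following 180 s read after dopamine at EC20.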

[10] = molecular target: D(1A) dopamine receptor (Homo sapiens) (UniProt P21728); assay: HTS Assay for Allosteric Agonists of the Human D1 Dopamine Receptor: Primary Screen for Potentiators (AID 488982); further: potency means the concentration at half of the fitted maximal effect
How it was run: as §1

[11] = molecular target: D(1A) dopamine receptor (Homo sapiens) (UniProt P21728); assay: HTS Assay for Allosteric Agonists of the Human D1 Dopamine Receptor: Primary Screen for Antagonists (AID 488983);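 further: calcium flux response to an EC80 dopamine challenge measured with no-wash dye; nearly all actives have a fitted effect of over 65% in size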; further: potency means the concentration at half of the fitted maximal effect
How it was run: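 Calcium-flux read-out in inducible HEK293 T-REx cells expressing D1, dye-loaded 30–90 min at room temperature. Kinetic reads: 180 s after compound (agonist phase), then 180 s after an EC80 dopamine challenge.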

[12] = Validation screen for small molecules that induce genotoxicity in human embryonic kidney (HEK293T) cells expressing luciferase-tagged ELG1 (AID 493106)
How it was run: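 ELG1-luciferase reporter readout (ONE-Glo, 30 min, room temperature) after 16 hr compound treatment at 37 °C of HEK293T cells at 2,000 per well. Rising luminescence flags genotoxic stress.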

[13] = molecular target: Tumor susceptibility gene 101 protein (Homo sapiens) (UniProt Q99816); assay: qHTS Validation Assay for Iinhibitors of HIV-1 Budding by Blocking the Interaction of PTAP/TSG101 (AID 485342; calls by dose curve)
How it was run: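 Fluorescence polarization of 50 nM FITC-PTAP peptide bound to 10 uM Tsg101 binding domain was read after 20 min room-temperature incubation with compounds, in 10 mM HEPES pH 7.5, 0.15 M NaCl, 0.01% Tween 20.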

[14] = qHTS Validation Assay to Find Inhibitors of Chronic Active B-Cell Receptor Signaling (AID 485345; active means well fitted curve in the direction sought with a large enough effect in the main read-out, with a control signal flat, not every such curve was filed as active)
How it was run: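 Read-out: ratio of filter-corrected green (IkappaBalpha fusion) to red (native) luciferase signal in doxycycline-induced TMD8 cells after 4 h at 37C. Titration spanned 46 uM–3 nM; Data were normalised to basal cells and 10 uM MG-132 wells.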

[15] = Quantitative high throughput screen for delayed death inhibitors of the malarial parasite plastid, 48 hour incubation (AID 488752); further: nearly all actives have a fitted effect of over 65% in size; further: potency means the concentration at half of the fitted maximal effect
How it was run: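 One-generation (48 h) growth assay: a decrease in luciferase signal from an integrated reporter in P. falciparum-infected red cells (0.1% parasitemia, 2% hematocrit) after compound exposure at 37 C indicates parasite inhibition.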

[16] = molecular target: Thioredoxin reductase 1, cytoplasmic (Rattus norvegicus) (UniProt O89049); assay: qHTS Assay for Inhibitors of Mammalian Selenoprotein Thioredoxin Reductase 1 (TrxR1) (AID 488773); details: Potency: inhibition;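 further: drop in NADPH fluorescence over an 8 min run after selenite addition; series mostly up to about 57 µM; nearly all actives have a fitted effect of over 40% in size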
How it was run: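 Inhibition is scored from the loss of NADPH fluorescence between first and last reads of an 8-min kinetic run. Selenite (400 uM) was the substrate, added after 15 min compound preincubation at room temperature.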

[17] = molecular target: Chromobox protein homolog 1 (Homo sapiens) (UniProt P83916); assay: qHTS Validation Assay for Inhibitors of HP1-beta Chromodomain Interactions with Methylated Histone Tails (AID 488953); further: nearly all actives have a fitted effect of over 50% in size; further: potency means the concentration at half of the fitted maximal effect
How it was run: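 AlphaScreen proximity signal from streptavidin donor and nickel chelate acceptor beads (final 10 ug/mL) after 30 min dark incubation. Compounds had 30 min at room temperature with preformed complex of 50 nM HP1-beta and 50 nM b-H3(1-18)K9me3 in PBS pH 7.4 with 0.01% Tween-20.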

[18] = molecular target: Transient receptor potential cation channel subfamily V member 1 (Homo sapiens) (UniProt Q8NER1); assay: HTS Assay for Compounds that Act as Enhancers of the Vanilloid Receptor 1 (AID 488979)
How it was run: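 Calcium influx kinetics via Fluo-8 (480/520 nm) in TRPV1-expressing cells, 2000/well cultured overnight at 35.5C. Compound-alone read 3 min (agonist phase), followed by EC20 capsaicin challenge for 2 min (enhancer phase).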

[19] = molecular target: ATP-dependent 6-phosphofructokinase (Trypanosoma brucei brucei) (UniProt O15648); assay: qHTS Assay to Find Inhibitors of T. brucei phosphofructokinase: hit validation (AID 492961);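 further: luminescence reports ADP formed as PFK phosphorylates fructose-6-phosphate with ATP; series mostly up to about 51 µM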
How it was run: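 ADP-Glo luminescence read-out of ADP formed by 1.25 nM PFK from 0.1 mM ATP and 0.5 mM F6P (TEA pH 8.0, 45 min, RT). Compounds titrated; activity normalized to no-enzyme and full-enzyme controls.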

Measured: Potency

M-phase phosphoprotein 8 (Homo sapiens), sequence (Q99549 whole entry, looked up): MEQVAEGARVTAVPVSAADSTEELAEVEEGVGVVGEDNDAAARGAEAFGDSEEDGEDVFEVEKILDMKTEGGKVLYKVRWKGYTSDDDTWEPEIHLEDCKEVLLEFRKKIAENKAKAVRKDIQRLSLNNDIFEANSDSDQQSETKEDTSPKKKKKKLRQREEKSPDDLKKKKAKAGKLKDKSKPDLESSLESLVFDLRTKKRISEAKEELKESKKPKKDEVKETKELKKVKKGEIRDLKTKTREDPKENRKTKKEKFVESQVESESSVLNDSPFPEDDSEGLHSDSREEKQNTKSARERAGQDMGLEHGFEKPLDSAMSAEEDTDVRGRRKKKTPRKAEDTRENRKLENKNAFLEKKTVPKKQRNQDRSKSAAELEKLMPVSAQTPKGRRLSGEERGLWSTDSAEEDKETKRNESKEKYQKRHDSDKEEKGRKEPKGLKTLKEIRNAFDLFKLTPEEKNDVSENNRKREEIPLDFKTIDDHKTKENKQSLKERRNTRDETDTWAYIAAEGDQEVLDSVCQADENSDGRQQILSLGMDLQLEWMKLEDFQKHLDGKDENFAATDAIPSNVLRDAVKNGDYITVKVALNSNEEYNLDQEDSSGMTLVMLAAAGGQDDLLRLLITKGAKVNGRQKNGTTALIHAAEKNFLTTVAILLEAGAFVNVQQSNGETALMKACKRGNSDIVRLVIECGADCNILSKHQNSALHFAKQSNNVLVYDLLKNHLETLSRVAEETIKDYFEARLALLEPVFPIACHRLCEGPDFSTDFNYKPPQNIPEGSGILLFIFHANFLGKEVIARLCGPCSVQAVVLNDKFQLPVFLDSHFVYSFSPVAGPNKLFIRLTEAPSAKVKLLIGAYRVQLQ
Methanococcus maripaludis chaperonin (MmCpn), sequence (Q6LX38 1-543): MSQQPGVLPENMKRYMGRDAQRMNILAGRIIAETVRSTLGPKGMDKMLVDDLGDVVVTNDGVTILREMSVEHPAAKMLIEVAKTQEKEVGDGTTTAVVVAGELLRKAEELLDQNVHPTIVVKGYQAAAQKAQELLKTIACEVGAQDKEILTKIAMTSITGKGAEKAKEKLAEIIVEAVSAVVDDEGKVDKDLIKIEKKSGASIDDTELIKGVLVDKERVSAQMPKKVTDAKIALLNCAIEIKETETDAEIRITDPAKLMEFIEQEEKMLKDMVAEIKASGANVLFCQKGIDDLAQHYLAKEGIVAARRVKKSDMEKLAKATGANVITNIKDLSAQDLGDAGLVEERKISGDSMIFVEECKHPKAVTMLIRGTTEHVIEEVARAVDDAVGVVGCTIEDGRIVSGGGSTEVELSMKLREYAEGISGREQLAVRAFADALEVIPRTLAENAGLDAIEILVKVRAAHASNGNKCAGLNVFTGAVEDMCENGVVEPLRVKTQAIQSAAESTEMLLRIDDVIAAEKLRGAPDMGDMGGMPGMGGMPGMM
Flap endonuclease 1 (Homo sapiens), sequence (P39748 whole entry, looked up): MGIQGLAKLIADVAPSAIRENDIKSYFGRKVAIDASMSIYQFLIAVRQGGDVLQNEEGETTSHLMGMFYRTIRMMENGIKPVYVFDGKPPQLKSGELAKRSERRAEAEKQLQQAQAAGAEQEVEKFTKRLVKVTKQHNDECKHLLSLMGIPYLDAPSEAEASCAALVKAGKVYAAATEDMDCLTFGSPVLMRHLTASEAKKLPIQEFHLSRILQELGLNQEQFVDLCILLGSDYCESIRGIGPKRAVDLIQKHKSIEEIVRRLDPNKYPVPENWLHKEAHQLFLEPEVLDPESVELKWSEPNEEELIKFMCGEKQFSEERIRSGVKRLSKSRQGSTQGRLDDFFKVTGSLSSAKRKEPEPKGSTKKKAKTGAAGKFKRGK
Thyrotropin receptor (Homo sapiens), sequence (P16473 whole entry, looked up): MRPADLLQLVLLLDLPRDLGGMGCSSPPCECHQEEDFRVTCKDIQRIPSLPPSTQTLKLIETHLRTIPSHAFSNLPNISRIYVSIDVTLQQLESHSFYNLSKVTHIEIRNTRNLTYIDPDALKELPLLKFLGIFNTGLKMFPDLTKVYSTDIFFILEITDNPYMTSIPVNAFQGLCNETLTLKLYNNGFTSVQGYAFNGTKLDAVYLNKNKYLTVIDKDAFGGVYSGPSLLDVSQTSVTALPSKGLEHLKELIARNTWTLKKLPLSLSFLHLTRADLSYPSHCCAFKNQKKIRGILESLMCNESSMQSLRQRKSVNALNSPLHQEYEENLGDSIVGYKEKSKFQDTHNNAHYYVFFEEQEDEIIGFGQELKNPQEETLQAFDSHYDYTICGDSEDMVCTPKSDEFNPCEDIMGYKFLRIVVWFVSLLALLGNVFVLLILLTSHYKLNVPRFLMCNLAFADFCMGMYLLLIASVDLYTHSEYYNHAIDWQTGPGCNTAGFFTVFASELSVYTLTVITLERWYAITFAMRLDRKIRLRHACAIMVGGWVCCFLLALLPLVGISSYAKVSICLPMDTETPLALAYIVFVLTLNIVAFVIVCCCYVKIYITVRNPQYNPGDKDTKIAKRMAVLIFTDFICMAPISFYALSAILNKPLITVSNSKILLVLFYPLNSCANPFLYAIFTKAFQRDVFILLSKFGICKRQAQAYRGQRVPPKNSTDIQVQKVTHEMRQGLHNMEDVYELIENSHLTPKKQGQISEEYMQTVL
ATP-dependent 6-phosphofructokinase (Trypanosoma brucei brucei), sequence (O15648 whole entry, looked up): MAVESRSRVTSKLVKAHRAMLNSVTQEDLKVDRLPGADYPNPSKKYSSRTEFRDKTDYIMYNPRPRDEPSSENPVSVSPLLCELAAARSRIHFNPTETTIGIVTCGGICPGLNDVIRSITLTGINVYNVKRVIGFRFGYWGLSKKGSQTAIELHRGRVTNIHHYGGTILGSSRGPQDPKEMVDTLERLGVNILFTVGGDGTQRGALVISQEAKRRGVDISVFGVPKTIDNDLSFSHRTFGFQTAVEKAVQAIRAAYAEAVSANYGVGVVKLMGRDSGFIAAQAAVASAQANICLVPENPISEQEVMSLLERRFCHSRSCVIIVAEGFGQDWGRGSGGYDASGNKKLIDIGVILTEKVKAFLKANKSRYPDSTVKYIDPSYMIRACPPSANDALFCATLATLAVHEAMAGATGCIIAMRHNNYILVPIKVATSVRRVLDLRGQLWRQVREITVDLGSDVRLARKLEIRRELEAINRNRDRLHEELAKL
Transient receptor potential cation channel subfamily V member 1 (Homo sapiens), sequence (Q8NER1 whole entry, looked up): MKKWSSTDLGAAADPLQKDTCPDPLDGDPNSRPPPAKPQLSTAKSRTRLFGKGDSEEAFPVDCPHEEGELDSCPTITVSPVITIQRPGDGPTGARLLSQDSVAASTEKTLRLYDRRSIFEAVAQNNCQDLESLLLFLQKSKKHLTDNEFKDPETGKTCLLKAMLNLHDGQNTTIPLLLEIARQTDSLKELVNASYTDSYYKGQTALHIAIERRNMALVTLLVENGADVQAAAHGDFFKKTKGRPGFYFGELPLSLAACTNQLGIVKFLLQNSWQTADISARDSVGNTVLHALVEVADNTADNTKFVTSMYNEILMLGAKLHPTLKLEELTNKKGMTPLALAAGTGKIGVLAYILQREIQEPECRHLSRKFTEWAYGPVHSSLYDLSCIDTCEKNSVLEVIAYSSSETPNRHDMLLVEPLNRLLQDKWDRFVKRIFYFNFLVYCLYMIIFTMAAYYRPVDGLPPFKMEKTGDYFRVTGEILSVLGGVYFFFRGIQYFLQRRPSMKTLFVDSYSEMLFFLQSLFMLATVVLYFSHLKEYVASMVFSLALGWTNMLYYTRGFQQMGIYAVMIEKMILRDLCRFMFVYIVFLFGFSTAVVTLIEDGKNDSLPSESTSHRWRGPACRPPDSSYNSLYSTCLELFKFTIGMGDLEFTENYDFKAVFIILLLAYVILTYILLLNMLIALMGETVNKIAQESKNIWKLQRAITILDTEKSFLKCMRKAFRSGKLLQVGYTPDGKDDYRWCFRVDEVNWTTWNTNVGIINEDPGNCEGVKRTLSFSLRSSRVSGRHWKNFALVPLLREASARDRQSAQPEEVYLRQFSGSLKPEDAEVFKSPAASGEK
Beta-2 adrenergic receptor (Homo sapiens), sequence (P07550 whole entry, looked up): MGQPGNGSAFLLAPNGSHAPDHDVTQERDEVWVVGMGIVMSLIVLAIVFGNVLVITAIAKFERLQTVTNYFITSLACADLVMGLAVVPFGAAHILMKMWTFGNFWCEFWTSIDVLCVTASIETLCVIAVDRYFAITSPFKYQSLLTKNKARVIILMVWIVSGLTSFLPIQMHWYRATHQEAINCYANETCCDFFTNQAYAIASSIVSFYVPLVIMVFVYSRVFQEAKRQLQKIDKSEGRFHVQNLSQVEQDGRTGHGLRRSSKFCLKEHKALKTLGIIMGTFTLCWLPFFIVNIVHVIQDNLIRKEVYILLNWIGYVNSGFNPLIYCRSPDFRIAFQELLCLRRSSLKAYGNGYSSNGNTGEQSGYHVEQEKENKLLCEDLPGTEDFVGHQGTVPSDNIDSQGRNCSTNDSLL
Thioredoxin reductase 1, cytoplasmic (Rattus norvegicus), sequence (O89049 whole entry, looked up): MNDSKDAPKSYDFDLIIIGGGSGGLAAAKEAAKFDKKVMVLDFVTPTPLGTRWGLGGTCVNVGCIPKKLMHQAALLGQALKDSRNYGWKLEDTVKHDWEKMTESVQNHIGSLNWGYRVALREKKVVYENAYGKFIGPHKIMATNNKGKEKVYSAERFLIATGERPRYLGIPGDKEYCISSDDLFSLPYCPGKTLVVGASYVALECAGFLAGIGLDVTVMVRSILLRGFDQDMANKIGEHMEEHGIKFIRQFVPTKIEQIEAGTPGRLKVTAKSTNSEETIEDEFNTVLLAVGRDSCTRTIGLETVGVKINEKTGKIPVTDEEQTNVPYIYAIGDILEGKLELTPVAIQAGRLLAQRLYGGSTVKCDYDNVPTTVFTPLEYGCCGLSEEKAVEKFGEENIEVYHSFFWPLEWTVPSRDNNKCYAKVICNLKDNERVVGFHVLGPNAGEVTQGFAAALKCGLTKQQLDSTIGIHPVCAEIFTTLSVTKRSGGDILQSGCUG
Chromobox protein homolog 1 (Homo sapiens), sequence (P83916 whole entry, looked up): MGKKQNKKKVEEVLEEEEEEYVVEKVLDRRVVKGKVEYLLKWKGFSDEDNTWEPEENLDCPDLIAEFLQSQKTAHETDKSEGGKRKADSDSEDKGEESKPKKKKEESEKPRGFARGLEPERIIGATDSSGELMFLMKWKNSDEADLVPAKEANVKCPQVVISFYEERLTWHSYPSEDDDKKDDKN

Cc1cc(C)c(/C=C2\C(=O)Nc3ccccc32)[nH]1
7.94 µM (active) and inactive: [6]
active: [9] 15.8 µM
not listed: [13] | [14] | [15] | [16] | [17] | [18] | [19]
inactive: all other assays above

O=C(O)CP(=O)(O)O
not listed: [3] | [7]
inactive: all other assays above

CCC(=O)c1ccc2c(c1)N(CCCN(C)C)c1ccccc1S2
active: [11] 0.891 µM
not listed: [3] | [4] | [8] | [15] | [17] | [18] | [19]
inactive: all other assays above

Cc1nc2sccn2c(=O)c1CCN1CCC(=C(c2ccc(F)cc2)c2ccc(F)cc2)CC1
28.2 µM (active) and inactive: [6]
active: [17] 44.7 µM
not listed: [2] | [3] | [11] | [14]
inactive: all other assays above

Nc1ncn([C@@H]2O[C@H](CO)[C@@H](O)[C@H]2O)c(=O)n1
not listed: [2] | [7] | [12] | [14]
inactive: all other assays above

CN(C)C(=O)Oc1cccc([N+](C)(C)C)c1
not listed: [3] | [12] | [15]
inactive: all other assays above

NC/C=C/C(=O)O
not listed: [2] | [4] | [16] | [19]
inactive: all other assays above

C=CCc1ccccc1OCC(O)CNC(C)C (stereo not given)
not listed: [1] | [2] | [3] | [19]
inactive: all other assays above

NC(=O)c1ncn([C@@H]2O[C@H](CO)[C@@H](O)[C@H]2O)c1O
not listed: [2] | [19]
inactive: all other assays above

CN(C)C/C=C(/c1ccc(Br)cc1)c1cccnc1
active: [15] 13.1 µM | [11] 12.6 µM
not listed: [3] | [17] | [18] | [19]
inactive: all other assays above

CSc1ccc(C(=O)c2[nH]c(=O)[nH]c2C)cc1
active: [10] 2.31 µM
not listed: [2] | [12] | [19]
inactive: all other assays above

C#CCN(C)CCCOc1ccc(Cl)cc1Cl
not listed: [3] | [7] | [8] | [12] | [14] | [19]
inactive: all other assays above

CCCN(CCC)C(=O)C(CCC(=O)O)NC(=O)c1ccccc1 (stereo not given)
not listed: [7] | [8] | [16] | [19]
inactive: all other assays above

CCCCCN(CCCCC)C(=O)C(CCC(=O)O)NC(=O)c1ccc(Cl)c(Cl)c1 (stereo not given)
not listed: [2] | [9] | [10] | [19]
inactive: all other assays above

CCCCNc1ccc(C(=O)OCCN(C)C)cc1
not listed: [3] | [7]
inactive: all other assays above

O=C(O)CCCCCCCC(=O)O
not listed: [2] | [7] | [19]
inactive: all other assays above

CCN(CC)CC(=O)Nc1c(C)cccc1C
not listed: [2] | [6] | [12] | [19]
inactive: all other assays above

OCCN1CCN(CC/C=C2/c3ccccc3Sc3ccc(C(F)(F)F)cc32)CC1
active: [3] 6.57 µM | [15] 8.28 µM | [6] 25.1 µM | [17] 35.5 µM
not listed: [2] | [11] | [14] | [18] | [19]
inactive: all other assays above

COCCCC/C(=N\OCCN)c1ccc(C(F)(F)F)cc1
inactive: [13] | [1] | [4] | [6] | [17] | [7] | [8] | [10] | [11] | [12]

CN(C)CC[C@@H](c1ccc(Br)cc1)c1ccccn1
not listed: [2] | [8] | [12] | [19]
inactive: all other assays above

CCN(CC)CCCN(c1ccccc1)C1Cc2ccccc2C1
not listed: [2] | [3] | [8] | [11] | [15] | [18] | [19]
inactive: all other assays above

Cc1nnc(SCC2=C(C(=O)O)N3C(=O)[C@@H](NC(=O)Cn4cnnn4)[C@H]3SC2)s1
not listed: [2] | [5] | [6] | [12] | [16] | [17]
inactive: all other assays above
